Measured values taken from PubChem BioAssay.
Active and inactive are the calls of the source. Unless noted, how the calls were made is not given here.

Experiments:
[1] = tested on: Wnt5a (protein binding on small-molecule microarray); assay: small molecules binding Wnt5a protein – biophysical, small-molecule microarray, 635/667 nm fluorescence, primary screen (AID 1142); conditions: 635 nm fluorescence, higher = more signal;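 further: fluorescence read at 667 nm with signal to noise per printed feature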
[2] = ATP-based viability of Huh7 replicon cells – cell-based, CellTiter-Glo luminescence, basal, 48 h, cytotoxicity control for HCV replication inhibitor project, primary screen (AID 1143); conditions: higher = more signal, called active from +8 up or from −8 down;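 further: Huh7 hepatoma cells carrying a hepatitis C replication reporter with no stimulus; test concentration not given here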
[3] = Pseudomonas biofilm growth suppression – PAO1 strain, BacTiter-Glo luminescence, LB-PBS, primary screen (AID 1144); conditions: P. aeruginosa PAO1 biofilm, 12 h, higher = more signal
[4] = basal CRE-LacZ reporter activity in PC12 – cell-based, unstimulated, primary screen (AID 1145); conditions: no forskolin, luminescence, 4.5 h, higher = more signal, called active from +8 up or from −8 down
[5] = forskolin-driven CRE-LacZ activity in PC12 – cell-based, CRE-LacZ reporter, forskolin-stimulated, primary screen (AID 1146); conditions: luminescence, 4.5 h, higher = more signal, called active from +8 up or from −8 down;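 further: PC12 cells with 6xCRE LacZ reporter stimulated by forskolin 10 µM; beta-galactosidase reporter signal reflecting CREB driven transcription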
[6] = biological target: Streptavidin (Streptomyces avidinii) (UniProt P22629); assay: compounds binding control protein streptavidin – biophysical, small-molecule microarray, 635/667 nm fluorescence, artefact control for SMM compound annotation, primary screen (AID 1147); conditions: higher = more signal;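 further: signal reflects streptavidin binding to arrayed compounds as a control protein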
[7] = probe aInhba binding on compound microarray – biochemical, small-molecule microarray, 635/667 nm fluorescence, primary screen (AID 1148); conditions: higher = more signal;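 further: score merges 667nm spot fluorescence with signal-to-noise for antibody binding to printed compounds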
Torsin-1A (Homo sapiens) [8] = biological target: Torsin-1A (Homo sapiens) (UniProt O14656); assay: TOR1A wild-type binding on microarray – cell lysate, small-molecule microarray, lysate, 635/667 nm, primary screen (AID 1149); conditions: COS7 hTOR1A-WT lysate, 635 nm fluorescence, higher = more signal
Torsin-1A (Homo sapiens) [9] = biological target: Torsin-1A (Homo sapiens) (UniProt O14656); assay: torsin A mutant lysate binding on microarrays – cell lysate, small-molecule microarray, COS7 lysate, 635/667 nm fluorescence, primary screen (AID 1150); conditions: COS7 hTOR1A mutant lysate, 635 nm fluorescence, higher = more signal;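 further: score pools 667 nm emission and signal to noise measuring lysate protein binding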
[10] = tested on: Sonic hedgehog protein (Shh); assay: Sonic hedgehog microarray binding compounds – biochemical, small-molecule microarray, 635/667 nm fluorescence, primary screen (AID 1151); conditions: 635 nm fluorescence, higher = more signal;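 further: Shh protein binding to compounds spotted on small-molecule microarray slides; score combines spot fluorescence intensity with signal-to-noise across triplicate slides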

Chain of Streptavidin (Streptomyces avidinii) (P22629 whole entry, looked up): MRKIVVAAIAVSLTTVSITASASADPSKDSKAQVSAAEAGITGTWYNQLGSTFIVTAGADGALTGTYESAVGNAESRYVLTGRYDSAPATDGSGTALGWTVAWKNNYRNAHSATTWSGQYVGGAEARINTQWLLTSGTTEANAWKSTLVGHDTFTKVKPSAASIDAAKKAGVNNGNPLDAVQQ
Chain of Torsin-1A (Homo sapiens) (O14656 whole entry, looked up): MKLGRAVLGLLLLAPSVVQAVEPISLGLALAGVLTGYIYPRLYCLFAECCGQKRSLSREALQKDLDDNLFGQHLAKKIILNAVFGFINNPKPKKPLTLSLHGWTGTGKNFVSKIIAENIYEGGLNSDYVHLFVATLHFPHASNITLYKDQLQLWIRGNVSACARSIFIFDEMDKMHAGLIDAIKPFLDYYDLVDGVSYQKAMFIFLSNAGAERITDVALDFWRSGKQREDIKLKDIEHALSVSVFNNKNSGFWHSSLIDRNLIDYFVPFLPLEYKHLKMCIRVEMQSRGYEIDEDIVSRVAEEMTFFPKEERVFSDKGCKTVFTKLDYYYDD

Row | SMILES | composite z-score [1] | z-score [2] | z-score [3] | z-score [4] | z-score [5] | composite z-score [6] | composite z-score [7] | composite z-score (Torsin-1A (Homo sapiens) [8]) | composite z-score (Torsin-1A (Homo sapiens) [9]) | composite z-score [10]
1 | CC(C)NC(=O)[C@@H]1c2ccccc2C(=O)N(Cc2ccccc2Cl)[C@H]1c1ccc(CO)cc1 | -0.243 | -0.485 (inactive) | 0.471 (inactive) | 0.145 (inactive) | -0.47 (inactive) | -0.418 | -0.179 | 0.267 | 0.343 | 0.0599
2 | COCCOC(=O)N1C(=O)[C@@]2(c3cc(C#CCC(C(=O)OC)C(=O)OC)ccc31)[C@H](c1ccccc1OCCO)N1[C@H](c3ccccc3)[C@H](c3ccccc3)OC(=O)[C@H]1[C@@H]2C(=O)N1CCc2cc(OC)c(OC)cc2C1 | -0.184 | -3.42 (inactive) | -1.52 (inactive) | -1.42 (inactive) | -1.16 (inactive) | 0.226 | -0.0774 | 0.298 | 0.619 | 1.88
3 | COC(=O)[C@@]1(Cc2ccccc2)[C@H]2c3cc(C(=O)N4CCCC4)n(C)c3C[C@H]2CN1C(=O)c1ccccc1 | 0.0131 | -1.6 (inactive) | 0.218 (inactive) | -0.182 (inactive) | 0.504 (inactive) | 1.64 | 0.271 | -0.212 | 0.0645 | -0.157
4 | [N-]=[N+]=NCc1ccccc1[C@H]1OC(c2ccc(OCCCO)cc2)=N[C@@]1(CCS(=O)(=O)c1ccccc1)C(=O)N1CCOCC1 | 1.03 | -0.865 (inactive) | 0.164 (inactive) | 0.526 (inactive) | 0.363 (inactive) | 1.62 | 0.556 | 1.7 | 1.85 | -0.164
5 | CCCC[C@@H]1C[C@H]1[C@@H](NC(=O)c1ccc(-c2ccccc2)cc1)c1ccc(-c2ccccc2)cc1 | 0.198 | -2.94 (inactive) | 0.0911 (inactive) | 0.394 (inactive) | 1.7 (inactive) | 0.305 | 0.0111 | 0.0287 | -0.0963 | 2.02
6 | O=C1OCC=C[C@H]2OC34C=CCN(c5ccc(Cl)cc5)C(=O)[C@H]3N(CCCCCCO)C(=O)[C@@H]4[C@@H]12 (stereo not given in full) | -0.557 | -0.652 (inactive) | 1.36 (inactive) | 1.41 (inactive) | -0.0889 (inactive) | -0.857 | -0.0494 | -1.39 | -1.21 | -0.38
7 | COc1ccc(NN2C(C(O)c3ccc(OC)c(OCc4ccccc4)c3)C=CC3C(=O)N(C4CCCCC4)C(=O)C32)cc1 (stereo not given) | 0.285 | -2.17 (inactive) | -1.73 (inactive) | -0.322 (inactive) | 0.693 (inactive) | 1.19 | 0.0769 | -0.196 | 0.185 | -0.504
8 | C=C(COC)C(=O)CC[C@@H](OC(=O)c1cccnc1)c1ccc(CO)o1 | 0.345 | -0.336 (inactive) | -0.0359 (inactive) | 0.611 (inactive) | 0.114 (inactive) | -0.022 | -0.0675 | 0.247 | -0.332 | 1.6
9 | CC(C)C[C@@H]1NC(=O)[C@@H]2C[C@H](C(=O)NCCCCCC[N+](C)(C)C)[C@H](c3ccc(O)cc3)N2C1=O | 0.0505 | 0.0436 (inactive) | -0.555 (inactive) | -0.532 (inactive) | 0.0161 (inactive) | 0.313 | -0.0448 | 1.08 | 0.767 | 2.03
10 | CCOC(=O)C[C@H]1[C@H](OC(=O)Cc2ccc3c(c2)OCO3)[C@@H](NC(=O)c2ccc(-c3ccccc3)cc2)c2cc(OCCCO)ccc2N1C(=O)c1ccccc1 | 0.0105 | -0.299 (inactive) | -1.24 (inactive) | 3.12 (inactive) | -1.27 (inactive) | 0.0534 | 0.0906 | 0.328 | 0.132 | 0.358
11 | O=C1O[C@H](c2ccccc2)[C@H](c2ccccc2)N2[C@H]1[C@@H](C(=O)O)[C@]1(C(=O)Nc3ccc(C#CC4=CCCCC4)cc31)[C@H]2c1ccc(OCCO)cc1 | 1.04 | -1.89 (inactive) | -1.37 (inactive) | 0.0816 (inactive) | 3.42 (inactive) | 1.22 | 0.201 | 0.586 | 1.16 | 1.09
12 | CC(C)c1ccc(NN2C(C(O)c3ccc(N(C)C)cc3)C=CC3C(=O)N(c4ccccc4)C(=O)C32)cc1 (stereo not given) | 0.125 | -1.1 (inactive) | -0.666 (inactive) | -0.133 (inactive) | 0.856 (inactive) | 1.76 | 0.268 | 0.074 | 0.658 | -0.0206
13 | COCCOC(=O)N1C(=O)[C@@]2(c3cc(C#Cc4ccc(OC)cc4)ccc31)[C@H](C(=O)N1CCN(c3ncccn3)CC1)[C@H]1C(=O)O[C@H](c3ccccc3)[C@H](c3ccccc3)N1[C@@H]2c1ccc(O)cc1 | -0.0081 | -3.61 (inactive) | -1.03 (inactive) | -0.191 (inactive) | 0.0921 (inactive) | -0.0988 | -0.0762 | 0.561 | -0.007 | 0.736
14 | CCOC(=O)C[C@H]1[C@H](OC(=O)c2ccc(-c3ccccc3)cc2)[C@@H](NC(=O)c2ccc3ccccc3c2)c2cc(OCCCO)ccc2N1C(=O)Cc1ccc(OC)cc1 | 0.266 | 0.359 (inactive) | -0.599 (inactive) | -1.01 (inactive) | 0.809 (inactive) | -0.0829 | -0.0954 | 0.0044 | -0.497 | -0.0004
